Assay outcomes (PubChem)
The list is not random: actives were taken first. Their share in the collection is about 2.2%.
ID4 binder = binders of human ID4 protein; P47928; small molecule microarray, Flag-ID4 binding, fluorescence F/B; calls only; hit rate 1.2% among 31,000; call rule not given here;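 also: a binder raises fluorescence above local background on the spot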
Target sequence (P47928 whole entry, looked up): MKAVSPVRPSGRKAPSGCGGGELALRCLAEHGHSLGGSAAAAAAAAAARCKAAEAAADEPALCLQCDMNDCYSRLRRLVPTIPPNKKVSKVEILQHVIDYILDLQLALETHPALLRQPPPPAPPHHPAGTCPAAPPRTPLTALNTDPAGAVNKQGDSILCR
p53 PUMA act = re-activators of the mutant p53 pathway; hit rate 1.5% among 28,000; SW480 PUMA-promoter luciferase, p53 mutant reactivation; AID 624151; activation, % at 9.98 µM; in the data active = activation above about 52%; inconclusive = no clear call, values can overlap the other calls
* marks the source's active call; other numbers are inactive results; i = inactive; ? = inconclusive; . = no result given; + = active, no number.

SMILES	ID4 binder	p53 PUMA act
O=C(COc1cc(Cl)c(Cl)cc1Cl)Nc1ccccc1[N+](=O)[O-]	i	0.2
COc1cc(OC)cc(-c2nnc(SCC(=O)c3cccc([N+](=O)[O-])c3)o2)c1	i	2.2
COc1ccc(C(=O)CSc2n[nH]c(-c3ccc(C)cc3)n2)cc1	+	21.4
O=S(=O)(N[C@@H]1CCCN(Cc2cccc(OCCO)c2)C1)c1cccc(F)c1	+	.
COc1ccc(S(=O)(=O)N(C)CC(=O)Nc2ccc(I)cc2)cc1C	i	-1.1
c1ccc(-c2nn3c(C4COc5ccccc5O4)nnc3s2)cc1 (stereo not given)	i	59.0*
COc1ccc(C(=O)Nc2ccc3nc(SCC(=O)N4CCOCC4)sc3c2)cc1OC	i	-18.6
Cc1ccc(-c2cc(C(=O)Nc3cc(C)nn3-c3ccccc3)no2)cc1	i	13.0
Cc1cc(C(F)(F)F)c(C#N)c(SCC(=O)Nc2ccc(Cl)cc2)n1	i	124.4*
COc1ccc(S(=O)(=O)NCc2cccnc2)c(C)c1C	i	-0.6
O=S(=O)(N[C@@H]1CCCN(Cc2ccc(OCCO)cc2)C1)c1cccc(F)c1	+	.
O=C(Nc1cc(-c2ccc(Cl)cc2)nn1-c1ccc(F)cc1)C1CCC1	i	1.0
Cc1nc(S(=O)(=O)N[C@@H]2CCN(Cc3cccc(OCCO)c3)C2)cn1C	i	.
COc1ccc(OC)c(NC(=O)CNC(=O)c2ccc(C(C)(C)C)cc2)c1	i	7.1
O=C(NS(=O)(=O)c1ccc(NC(=O)C2COc3ccccc3O2)cc1)c1ccccc1 (stereo not given)	i	-3.2
CNC[C@H]1Oc2ncc(C#Cc3cccc(OC)c3)cc2C(=O)N([C@@H](C)CO)C[C@H]1C	i	0.7
Cc1nc2ccccc2nc1OCC(=O)c1ccc(Cl)cc1	i	3.7
Cc1ccc(-c2cc(C(=O)NCc3cccnc3)no2)cc1	i	91.3*
CC(=O)Nc1ccc(NC(=O)COc2ccccc2C(=O)Nc2cccc(C)c2C)cc1	+	-15.0
NC(=O)c1c(NC(=O)CSc2ncn[nH]2)sc2c1CCC2	+	-2.9
Cn1nnnc1SCC(=O)Nc1ccc(I)cc1	i	78.3*
Nc1ncnc(Sc2nc3ccccc3s2)c1[N+](=O)[O-]	i	-35.2
CSc1nc(N)nc(SCC(=O)Nc2ccc(Cl)cc2)c1C#N	i	27.4
O=C(Nc1ccccc1Cl)C1CC(=O)n2ncnc2N1 (stereo not given)	i	2.6
COC(=O)c1sccc1-c1ccc(-c2ccn(C(=O)c3ccc(Cl)cc3)n2)o1	i	96.8*
SMILES	ID4 binder	p53 PUMA act
O=C(CSc1ncnc2sc3c(c12)CCCC3)N1CCc2ccccc21	i	-3.8
OC1[C@H](O)CO[C@@H](OC[C@H]2O[C@@H](OC/C=C/c3ccccc3)[C@H](O)[C@@H](O)[C@@H]2O)[C@H]1O (stereo not given in full)	.	8.3
COc1cc(NC(=O)Cn2nc(C(F)(F)F)cc2C)cc([N+](=O)[O-])c1	i	-12.0
O=C(NC(=S)NCc1cccnc1)c1ccc(-c2cccc(Cl)c2Cl)o1	i	60.9*
COc1ccc(C(=O)NCC(=O)Nc2cc(OC)ccc2OC)cc1	+	1.5
Cc1ccc(OCC(=O)Nc2cc(Cl)ccc2N2CCOCC2)c(C)c1	i	-1.7
CCOC(=O)c1ccccc1NC(=O)CSc1nc2ccccc2[nH]1	i	6.2
C[C@H]1CN([C@@H](C)CO)C(=O)c2cc(C3=CCCCC3)cnc2O[C@H]1CN(C)C(=O)Cc1ccncc1	.	11.3
COc1cc([N+](=O)[O-])cc(CN2CCN(CCO)CC2)c1O	i	-11.2
NCCCCCCNC(=O)[C@@H]1C[C@@H]2C(=O)NCC(=O)N2[C@@H]1c1cccc(OCCO)c1	+	.
CCOC(=O)c1c(NC(=O)CSc2ncn[nH]2)sc2c1CCCC2	i	-0.6
COC(=O)c1cccc(NC(=O)COc2ccc([N+](=O)[O-])cc2)c1	i	6.0
Cc1cc(OCC(=O)Nc2ccccc2C(N)=O)c(C)cc1Br	i	31.7
COc1cc2c(cc1NC(=O)Cc1ccccc1[N+](=O)[O-])oc1ccccc12	i	86.6*
COc1ccc(OCC(=O)Nc2ccc(-c3nc4cc(C)ccc4o3)cc2)cc1	i	-45.5
C=C(C(=O)O)C(CCCCC(C)O)C(=O)O (stereo not given)	i	3.7
COc1ccc(-c2nnc(SCc3ccc([N+](=O)[O-])c(OC)c3)n2-c2ccccc2)cc1	i	5.2
O=C(COc1ccc(Cl)cc1Cl)Nc1cccc(-c2nnc(-c3ccccc3)o2)c1	i	38.7
CCOc1cc([N+](=O)[O-])ccc1NC(=O)CC1Sc2ccccc2NC1=O (stereo not given)	i	-44.2
O=c1n(-c2ccc(F)cc2)nc2n1CCCN2	i	66.9*
CNC[C@@H]1Oc2ncc(C3=CCCCC3)cc2C(=O)N([C@H](C)CO)C[C@@H]1C	i	-1.4
CC(=O)Nc1ccc(NC(=O)CSc2nnc(-c3ccc(N)cc3)n2C)cc1	i	3.6
COc1ccc(OC)c2c(C)cc(Cl)nc12	i	-8.0
CNC[C@H]1Oc2ncc(C3=CCCCC3)cc2C(=O)N([C@@H](C)CO)C[C@H]1C	+	-0.9
O=C(NC(=S)Nc1ccc(S(=O)(=O)Nc2nccs2)cc1)c1ccc(Br)o1	i	3.5
SMILES	ID4 binder	p53 PUMA act
Cc1ccn2cc(-c3cccc(NS(=O)(=O)c4cc([N+](=O)[O-])ccc4C)c3)nc2c1	i	110.8*
CC(=O)c1c(O)cc(O[C@@H]2O[C@H](CO)[C@@H](O)[C@H](O)[C@H]2O)cc1O	.	18.0
C[C@@H]1CN([C@H](C)CO)C(=O)c2cc(-c3cccnc3)cnc2O[C@@H]1CN(C)Cc1ccc(Oc2ccccc2)cc1	.	-10.6
CCCC[C@H]1OB(O)C[C@H]2C1=C(COc1ccccc1)Cn1c(=O)n(-c3ccccc3)c(=O)n12	+	.
CN1CCN(c2ccc(CNS(=O)(=O)c3cccc4nonc34)cc2)CC1	i	14.1
C[C@H]1CN([C@@H](C)CO)C(=O)c2cc(C3=CCCC3)cnc2O[C@@H]1CN(C)S(C)(=O)=O	i	10.1
C[C@@H]1CN([C@@H](C)CO)C(=O)c2cc(-c3cccnc3)cnc2O[C@H]1CN(C)C	+	.
O=C(O)CCCCCCC(=O)Nc1ccc(C2OC(CSc3ccncc3)CC(c3ccccc3)O2)cc1 (stereo not given)	+	.
C[C@@H]1CN([C@@H](C)CO)S(=O)(=O)c2ccc(C3=CCCC3)cc2O[C@@H]1CN(C)Cc1cccc(C(=O)O)c1	+	2.6
CCOC(=O)c1ccc(COc2ccc(-c3cnc4ccccc4n3)cc2)o1	i	129.9*
CC(C)(O)[C@@H]1Cc2cc3ccc(=O)oc3cc2O1	i	53.6*
O=C(CSc1nnc(-c2ccco2)n1-c1ccccc1)c1ccc2c(c1)OCCO2	i	6.6
COC(=O)CCCCCCC(=O)Nc1ccc(C2OC(CN(C)Cc3ccccc3)CC(c3ccccc3)O2)cc1 (stereo not given)	i	.
CCn1c(SCC(=O)Nc2cc(C(F)(F)F)ccc2Cl)nnc1-c1ccccc1F	i	0.2
Cc1ccnc(SCC(=O)Nc2oc(-c3ccccc3)c(-c3ccccc3)c2C#N)n1	i	10.0
COc1ccc(S(=O)(=O)n2cc(-c3ccc(F)cc3)c(N)n2)c(OC)c1	i	-31.8
C[C@H]1CN([C@@H](C)CO)S(=O)(=O)c2ccc(-c3cccc(C(=O)N(C)C)c3)cc2O[C@@H]1CN(C)Cc1ccc2c(c1)OCO2	+	-43.0
COc1ccccc1OCCCSc1nc(-c2ccccc2)cc(=O)[nH]1	i	0.8
COc1ccc(CNc2nc3ccccc3n2C)c(O)c1	i	142.3*
O=C(O)C1C2C=CC(O2)C1C(=O)Nc1ccc(S(=O)(=O)N2CCc3ccccc32)cc1 (stereo not given)	+	-9.4
